Where “and” joins values, the source holds several entries; their conditions need not be identical. Equal values may be shown once. About 83,000 compounds went through this panel and 20% of them were active in at least one assay; those are over-represented in the sample as a whole.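 Step 1: grow cells in 96-well plates. Step 2: add test compound at a single concentration. Step 3: incubate 48 h. Step 4: record percent growth.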 Calls of active or inactive are those of the source. The calls were made as follows: active = growth percent below 10; inactive = the rest.
Test system: SK-OV-3 ovarian
Assay: NCI-60 one-dose screen, 48 h (100 = growth as untreated, 0 = no growth, -100 = all killed)
Settings: 100 µM

Structure (SMILES) | growth
CCN(Cc1ccccc1)c1ccc(/C=C2\COc3ccccc3C2=O)cc1 | 65.2% (inactive)
CC(=O)/C=C/c1ccc(OCc2ccc(C(C)(C)C)cc2)cc1 | 39.5% (inactive)
CC(=O)/C=C/c1ccc(N(CCO)Cc2ccc(C(C)(C)C)cc2)cc1 | -99% (active)
O=C(/C=C/c1cccc(Oc2ccc(Cl)cc2)c1)c1ccccc1 | -93.7% (active)
COc1ccc(C(=O)/C=C/c2ccc(OCc3cccc(C(F)(F)F)c3)c(OC)c2)cc1OC | 20% (inactive)
CC(=O)/C=C/c1ccc(OCc2ccc(Cl)cc2)cc1 | 38.8% (inactive)
COc1ccc(C(=O)/C=C/c2ccc(OCc3ccc(Cl)cc3)cc2)cc1OC | 7.5% (active)
CC(=O)/C=C/c1ccc(N(C)Cc2ccc(C(C)(C)C)cc2)cc1 | -29.8% (active)

Test system: IGROV1 ovarian
Assay: as above
Settings: 10 µM

Structure (SMILES) | growth
CCN(Cc1ccccc1)c1ccc(/C=C2\COc3ccccc3C2=O)cc1 | 99.1% (inactive)
CC(=O)/C=C/c1ccc(OCc2ccc(C(C)(C)C)cc2)cc1 | 98.6% (inactive)
CC(=O)/C=C/c1ccc(N(CCO)Cc2ccc(C(C)(C)C)cc2)cc1 | 96.6% (inactive)
O=C(/C=C/c1cccc(Oc2ccc(Cl)cc2)c1)c1ccccc1 | 102% (inactive)
COc1ccc(C(=O)/C=C/c2ccc(OCc3cccc(C(F)(F)F)c3)c(OC)c2)cc1OC | 93.6% (inactive)
CC(=O)/C=C/c1ccc(OCc2ccc(Cl)cc2)cc1 | 106% (inactive)
COc1ccc(C(=O)/C=C/c2ccc(OCc3ccc(Cl)cc3)cc2)cc1OC | 105% (inactive)
CC(=O)/C=C/c1ccc(N(C)Cc2ccc(C(C)(C)C)cc2)cc1 | 99% (inactive)

Same assay, conditions: 10 µM unless noted

Structure (SMILES) | growth
CCOC(=O)c1ccc(Nc2ncnc3c2cnn3-c2cccc(F)c2)cc1 | 98.7% (inactive)
O=S(=O)(O)c1ccc(N=Nc2ccc(N=Nc3cccc4ccccc34)c(S(=O)(=O)O)c2)cc1 | 96.3% (inactive)
CC[C@@H]1NC(=O)[C@H]([C@H](O)[C@H](C)C/C=C/c2ccc(CN3C(=O)C(C)=C(C)C3=O)cc2)N(C)C(=O)[C@H](C(C)C)N(C)C(=O)[C@H](CC(C)C)N(C)C(=O)[C@H](CC(C)C)N(C)C(=O)[C@@H](C)NC(=O)[C@H](C)NC(=O)[C@H](CC(C)C)N(C)C(=O)[C@H](C(C)C)NC(=O)[C@H](CC(C)C)N(C)C(=O)CN(C)C1=O | 68.6% (inactive)
COc1nc(=O)n(C2C=CC(=O)O2)cc1F (configuration not stated) | 116% (inactive)
COc1ccc(-c2csc(NC(=O)CN3CCN(CCO)CC3)n2)cc1NS(=O)(=O)c1cccc2c(N(C)C)cccc12 | 77.3% (inactive)
O=C1/C(=C/c2ccc(-c3cccc(C(F)(F)F)c3)o2)SC(=S)N1CCc1ccc(O)cc1 | 48.8% (inactive)
BrC1=C(Br)C(Br)(Br)C(Br)=C1Br | 98.3% (inactive)
OCc1cc(CN2CCCCC2)c(O)c2ncccc12 | 52.7% (inactive)
COc1ccc(C2=C(CN)C(O)NC(=NCC(=O)c3ccc4ccccc4c3)N2)cc1 (configuration not stated) | 102% (inactive)
N#CSc1c[nH]c2ccc(/C=C/C(=O)/C=C(/C=C/c3ccc4[nH]cc(SC#N)c4c3)OB(F)F)cc12 | -55.5% (active)
COc1ccc(Oc2nc(Nc3ccc(N4CCOCC4)cc3)ncc2NC(=O)c2cc(OC)cc(OC)c2)cc1 | 83.8% (inactive)
COc1ccc2c(c1)oc1c(C)c3c(c(C)c12)C(=O)N(Nc1ccccc1)C3=O | 102% (inactive)
COc1ccc(/C=C2/C(=O)N=C3N2NC(c2ccccc2)=CN3c2ccccc2)cc1 | 95.9% (inactive)
O=C1/C(=C/c2ccccc2[N+](=O)[O-])Cc2ccccc21 | -10.6% (active) and 17.3% (inactive)
COc1ccc2c(c1)CCNC21C(=O)Nc2c(Br)cc(Br)cc21 (configuration not stated) | 82.4% (inactive)
O=C(N/N=C/c1ccc(O)cc1O)c1cccc(Nc2ccnc(C(F)(F)F)c2)c1 | 34.2% (inactive)
O=C(c1cccc(Br)c1)N1CCN(c2ccnc3cc(Cl)ccc23)CC1 | 90.6% (inactive)
CCCCCC#CC1OC23CCCCC2C(C#N)(C(=N)O3)C1(C#N)C#N (configuration not stated) | 99.4% (inactive)
COc1ccc(-c2c[nH]c(C(=O)O)c2-c2cc(OC)c(OC)c(OC)c2)cc1 | 54.8% (inactive)
NC(N)=NC(N)=NCCCc1ccco1 | 99.8% (inactive)
CN1Cn2c(ccc2C(F)(F)F)C(=O)CS1(=O)=O | 104% (inactive)
